# Laboratory results from the supplement of paper PMC3334620.
# Over roughly 33,000 sequences, “E-score (-0.5 to 0.5)” has its median near -0.035; the highest 2% begin near 0.35. The entries come from a sample that favours the highest values as a whole.
# Biological target: T1, Pdr3 (UniProt P33200)
# T1 sequence: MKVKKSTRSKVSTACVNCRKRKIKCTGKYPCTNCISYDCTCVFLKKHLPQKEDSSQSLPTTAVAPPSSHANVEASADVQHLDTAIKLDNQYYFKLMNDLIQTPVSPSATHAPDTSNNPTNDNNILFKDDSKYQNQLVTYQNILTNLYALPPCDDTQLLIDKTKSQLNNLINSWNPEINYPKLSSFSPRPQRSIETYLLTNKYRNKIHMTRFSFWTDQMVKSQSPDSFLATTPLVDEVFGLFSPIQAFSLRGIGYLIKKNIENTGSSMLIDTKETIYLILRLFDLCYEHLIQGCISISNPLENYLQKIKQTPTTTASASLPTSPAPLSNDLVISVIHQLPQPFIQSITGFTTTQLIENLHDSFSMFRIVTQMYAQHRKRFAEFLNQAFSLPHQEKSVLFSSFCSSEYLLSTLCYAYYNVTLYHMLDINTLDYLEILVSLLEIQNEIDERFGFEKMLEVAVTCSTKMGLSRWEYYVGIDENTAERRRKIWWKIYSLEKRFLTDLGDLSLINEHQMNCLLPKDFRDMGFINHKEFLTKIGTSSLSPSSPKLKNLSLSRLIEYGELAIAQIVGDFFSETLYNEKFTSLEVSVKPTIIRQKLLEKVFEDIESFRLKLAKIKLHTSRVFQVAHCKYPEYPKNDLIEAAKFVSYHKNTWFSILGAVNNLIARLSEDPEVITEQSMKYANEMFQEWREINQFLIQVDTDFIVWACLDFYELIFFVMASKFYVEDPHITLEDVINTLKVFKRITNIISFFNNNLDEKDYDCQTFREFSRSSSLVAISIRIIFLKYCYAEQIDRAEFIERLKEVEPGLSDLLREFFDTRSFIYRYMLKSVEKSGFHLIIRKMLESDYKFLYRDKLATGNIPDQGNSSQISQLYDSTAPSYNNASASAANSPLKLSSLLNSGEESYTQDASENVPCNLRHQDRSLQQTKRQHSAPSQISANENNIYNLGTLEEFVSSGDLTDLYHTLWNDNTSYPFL
# Assay: PBM E-score (8-mer binding enrichment) (E-score (-0.5 to 0.5)); higher = stronger / more preferred TF binding
# Conditions: protein concentration: 200 nM; construct: GST-full length
# Protocol: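 Universal 'all 10-mer' protein binding microarrays (Agilent AMADID 015681) probed with GST-tagged S. cerevisiae TFs (full-length or DBD) made by in vitro transcription/translation (PURExpress), about 100-200 nM. Bound TF was detected with fluorescent anti-GST. Each ungapped 8-mer (which stands for itself and its reverse complement) is scored by the PBM enrichment score (E-score), a modified Wilcoxon-Mann-Whitney statistic from -0.5 to +0.5, computed with the Universal PBM Analysis Suite. Scale: above 0.35 generally sequence-specific binding.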
row,Sequence,PBM E-score
1,CCCCGGTA,0.122
2,ACCATAGG,-0.229
3,CATCCGCA,0.237
4,GCTACTGA,0.00622
5,CTGAGGAC,-0.0292
6,CGGGAAGC,0.282
7,AAAGTCAT,-0.0971
8,CCGCACTA,0.241
9,CCGGCACG,0.279
10,CCGCTCCC,0.151
11,CAACTTCC,0.225
12,CGGAAGAC,0.393
13,AGCCCGGG,0.383
14,TTACGAAA,-0.0461
15,ACCCGGCT,0.24
16,GGGAAAAC,0.0253
17,CCGGGGGC,0.235
18,AGCGAGCA,-0.189
19,TGCCGGCA,0.385
20,GCCGCGGC,0.484
21,CGTGCAGA,-0.148
22,ACCGGAGG,0.281
23,CTCTTCCC,0.0704
24,AAATTCCA,0.0847
25,GGCTAACA,-0.132

row,Sequence,PBM E-score
1,AATCTCCG,0.322
2,ACCTCGGG,0.158
3,CCGGGCCG,0.399
4,AACCGGGA,0.243
5,CTTCAACC,0.00827
6,AGATTCCG,0.453
7,GGCGGAGA,0.288
8,GAGCCGGC,0.324
9,GGAACGCA,0.275
10,CATTCTCC,-0.105
11,GAGCGGAC,0.0792
12,ATCGCGGC,0.213
13,CGGAGATA,0.386
14,TCAACGCA,-0.0152
15,ACTCCGGG,0.369
16,GTGGGAAA,-0.0227
17,ACCGGCCG,0.35
18,TATCCGAA,0.307
19,AGGATCCG,0.301
20,CGGCTCGA,0.174
21,ATCGGAGA,0.25
22,ACCTTCCG,0.394
23,GCCGGATA,0.368
24,ATGGCACG,0.117
25,AACTTCCG,0.388

row,Sequence,PBM E-score
1,CCATTCAG,0.0183
2,TCCCGGGA,0.485
3,CGCGGGTA,0.363
4,ACCCAGAG,-0.132
5,CCGGTTCG,0.217
6,GATCCAAA,0.064
7,AGCCCAAT,-0.194
8,AAGGAAGG,-0.205
9,TAGGGTGA,0.00768
10,ATCCCACC,0.266
11,AATTCGGC,0.173
12,CCTCCGCG,0.445
13,CCCGGGAA,0.443
14,CCGCCGGA,0.415
15,ACGGGAAC,0.33
16,ACCCGGGT,0.446
17,GCGTGTCC,0.201
18,AGAGTATA,-0.259
19,ATCGGGGG,0.0408
20,CTCAAAAA,-0.0515
21,GACCCGGA,0.369
22,GCTTTAGA,-0.238
23,AGGGAACT,0.0568
24,ACGATCCC,0.183
25,CGCGGCTC,0.344

row,Sequence,PBM E-score
1,AAGAAATC,-0.104
2,AACGACCG,-0.146
3,CCGCGCGG,0.473
4,AGGAGCCG,0.0342
5,ACCAAAAG,-0.176
6,CCATCCCG,0.31
7,AGCAACCT,-0.0661
8,GAAACGAA,0.0452
9,ACGTCAAG,-0.311
10,CTTTCCGA,0.413
11,AGCGGGGA,0.0517
12,CCACTCTA,-0.0753
13,TCCATGGA,0.423
14,CGGGCGTA,0.0837
15,CCCGCCGG,0.373
16,TCACGGAA,0.464
17,GCGACACA,-0.0561
18,GCGGAGCC,0.296
19,GTCTCTTA,0.0669
20,GCAAGCCC,-0.0061
21,AAATCCGG,0.39
22,ACGATTTC,0.051
23,ACGGACGA,0.304
24,CAGTCTTC,-0.147
25,ACGAGATC,0.00781

row,Sequence,PBM E-score
1,AGCTCCCT,-0.178
2,AGCGGAGC,0.216
3,ACTGGGAC,-0.0292
4,TCGCGGAA,0.404
5,GGCGGCCC,-0.00494
6,AGATCCAG,0.112
7,AGGCAGGG,-0.153
8,ATGGTCCG,0.387
9,ATGGAAGA,-0.243
10,ATTCCTGG,0.0168
11,AGGCGGAC,0.211
12,CGGAACAA,0.476
13,CTCTCGAA,-0.197
14,ACCCGGAC,0.317
15,AACCTCCG,0.219
16,GGCGGATA,0.287
17,GCGCGGCC,0.219
18,CAGAAACG,0.0256
19,TGTGATAA,-0.121
20,CCGGAATA,0.437
21,AATTCCAT,0.156
22,GGTCAAAC,0.0507
23,TACGGATA,0.224
24,GAGTGATC,0.0656
25,AACGCAAT,0.115

row,Sequence,PBM E-score
1,CTTGACAC,-0.222
2,CCTTCCTC,-0.201
3,GGGGAACA,-0.00834
4,ATCCGAAC,0.316
5,AACCGGCA,0.158
6,AATGAGGA,-0.177
7,ATTCCCCG,0.28
8,AGAATACT,-0.121
9,ACTAGCCG,0.105
10,GTCGCGAA,0.0709
11,GCGGGACC,0.323
12,TAGCGGAA,0.357
13,ATGCGCTG,-0.0256
14,GGGGTCCA,-0.138
15,TCCGTCAA,0.375
16,GGCACGGA,0.314
17,AGTTGCAC,-0.136
18,CTTGCCTC,0.0139
19,ACTCGGAA,0.427
20,AACCGCTG,-0.114
21,GGACGGTA,0.118
22,ACTATGTA,-0.181
23,AGGAATTA,-0.091
24,GGGAACAC,0.183
25,AGGATGCA,-0.117

row,Sequence,PBM E-score
1,ACCTTCCC,0.0674
2,GCATCCTA,0.00911
3,GTAACGTA,-0.165
4,ATAGGAGA,-0.363
5,GCCCAGAC,-0.222
6,ATCACGGC,0.218
7,ACCGTTGG,0.0171
8,CCCTTCCC,0.0658
9,GGCCCCCC,-0.0393
10,ACTTACCG,0.233
11,CCCGGAAA,0.449
12,ACAGAAGT,-0.285
13,ATACTCCG,0.371
14,AGGATCCA,-0.0311
15,CACAGCAG,-0.234
16,CAATTCTC,-0.138
17,CGATTCGA,0.143
18,GCCGGGAC,0.316
19,TAGCATGA,-0.224
20,CATTCCAG,-0.131
21,ACTATCCC,0.165
22,ACTCCGGA,0.456
23,TCGCTTCA,-0.114
24,CGAACTGA,0.0143
25,AGCCTAAT,-0.208

row,Sequence,PBM E-score
1,ACCCGCCG,0.388
2,TCTCGGAA,0.444
3,CTCCGCGC,0.368
4,CCGTCACG,0.238
5,CGAACTCC,0.132
6,CGCACCAG,0.133
7,GGGAAGCA,-0.0013
8,TAGGCTAA,-0.288
9,CCCGTCGA,0.215
10,CAGACGGG,0.103
11,CACCGCGG,0.452
12,CCGGCAGA,0.229
13,AATTCCTG,-0.021
14,CAGAACAA,0.0215
15,ACGGGAAA,0.277
16,AAGCCGGT,0.199
17,TCCCGGAA,0.463
18,ATCCCGGA,0.417
19,CCGGGTCG,0.378
20,AGGGAAGC,-0.0866
21,ACGTGAGT,-0.0439
22,GTCGGACA,0.218
23,CGACCACA,-0.0427
24,ATGGATCA,-0.0186
25,CTTCCGGC,0.398

row,Sequence,PBM E-score
1,AAAAGATC,-0.0361
2,CATCCCCA,-0.0591
3,TATGGCGA,-0.0751
4,ACCGGCGA,0.281
5,ACTGGAAC,0.0779
6,CCACGGAA,0.484
7,GGGATCAC,-0.0461
8,GGATCGGA,0.359
9,ATTATCCG,0.388
10,GTCGGAAA,0.416
11,CCGAGCCA,0.295
12,AAGTGCTC,-0.107
13,CATTTCTC,0.0391
14,AACTCCTG,-0.193
15,CCCCGGAA,0.421
16,TACGGCAA,-0.034
17,AATCTTTC,0.13
18,CAATTCCG,0.435
19,GATCCCGC,0.371
20,CGCCGGCA,0.339
21,ATAACTGA,0.00191
22,TATTCGCA,-0.0986
